Common to all, as to test: NCI-60 one-dose screen, 48 h (100 = growth as untreated, 0 = no growth, -100 = all killed)
What all share (conditions): 10 µM unless noted

Experiment [1] relates to HCT-15 colon.
The subject of experiment [2] is HT29 colon.
Experiment [3] has as its system SNB-19 CNS.
The test system of experiment [4] is U251 CNS.
The test system of experiment [5] is PC-3 prostate.
Experiment [6] deals with SK-MEL-5 melanoma.
The subject of experiment [7] is UACC-62 melanoma.
Experiment [8] deals with SK-MEL-28 melanoma.
The test system of experiment [9] is SK-MEL-2 melanoma.
Experiment [10] deals with EKVX NSCLC.
Experiment [11] concerns SN12C renal.
The test system of experiment [12] is UO-31 renal.
Experiment [13] relates to ACHN renal.
For experiment [14], the system named is CAKI-1 renal.
Experiment [15] concerns A498 renal.
Experiment [16] concerns CCRF-CEM leukemia.
Experiment [17] relates to MOLT-4 leukemia.
The test system of experiment [18] is TK-10 renal.
Experiment [19] deals with LOX IMVI melanoma.

Compounds without any hit were thinned out: in the full panel of roughly 83,000, 20% have a hit.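 For each line, cells grew in 96-well plates with the test compound present at a single concentration for 48 hours.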 Unmarked numbers belong to inactive results. Calls of active or inactive are those of the source. Rule for the calls: active = growth percent below 10; inactive = the rest.

Turning to `O=c1[nH]c(Nc2ccc(S(=O)(=O)O)cc2)nc2nc(Nc3ccc(NC(=S)Nc4ccccc4)cc3)nc(-c3ccc(O)cc3O)c12`, the growth in experiment [1] is 105%; in [2], 125%; in experiment [3], 91.1%; in experiment [4], 101%; in experiment [5], 108%; in [6] it was 114%. Also, the growth was 91.5% in experiment [7]; 112% in experiment [8]; 101% in experiment [9]; 110% in experiment [10]; 98.5% in experiment [11]; 73.9% in [12]. The growth in experiment [13] is 100%; in experiment [14], 134%; in experiment [15], 111%; in experiment [16] it was 94.5%; in experiment [17], 91.4%.

Turning to `CCOC(=O)c1ccc2c(c1)nc(-c1ccc(OCc3ccccc3)c(OC)c1)n2-c1cc(C(C)(C)C)[nH]n1`, the growth in [1] is 59.4%; in experiment [2], 71.7%; in experiment [3], 105%; in [4] it was 91.9%; in [5], 55.5%; in [6], 65.3%. For the same compound, the growth in experiment [7] was 84.3%; in experiment [8] it was 107%; in experiment [9], 92.9%; in experiment [11], 85.8%; in experiment [12], 67.5%; in [18], 90.5%. The growth in experiment [13] was 72.1%; in experiment [14], 76.5%; in experiment [15] it was 72.3%; in experiment [17], 43.4%.

As to `N[C@@H]1CCN(C(=O)c2cc3cc(Cl)c(F)c(F)c3[nH]2)C1`, the growth in experiment [1] is 96.8%; in experiment [2], 88%; in experiment [3] it was 90.2%; in [4], 86.2%; in experiment [5], 90.5%; in [7], 104%. Also, the growth in [19] was 84%; in experiment [8], 105%; in [9] it was 99.4%; in [10], 86.9%; in experiment [11], 90.6%; in experiment [12] it was 63.4%. The growth in experiment [13] is 90.9%; in experiment [14] it was 68%; in experiment [16], 102%; in experiment [17] it was 94.7%.

Turning to `CCN(CC)c1ccc(/C=C2\Oc3ccc(O)c(I)c3C2=O)cc1`, the growth in experiment [1] was 37%; in experiment [2] it was 72.4%; in experiment [3], 49.7%; in [4], 49.1%; in [5], 52.8%; in experiment [7], 49.8%. Moreover, the growth was 34.2% in experiment [19]; 74.3% in [8]; 62.3% in [9]; 73.3% in experiment [10]; 76.9% in [11]; 46.3% in experiment [12]. Also, the growth is 74.2% in experiment [18]; 54.9% in experiment [13]; 68.4% in [14]; 13.3% in experiment [16]; 16.4% in [17].

`CC(=O)Oc1cccc(S(=O)(=O)n2cc(C(=O)C(=O)Nc3ccncc3)c3ccccc32)c1`: the growth was 80.1% in experiment [1]; 86.1% in [2]; 92.9% in experiment [3]; 93.1% in [4]; 81.4% in experiment [5]; 73.5% in [6]. In addition, the growth is 70.8% in experiment [7]; 51.4% in experiment [10]; 85.1% in experiment [11]; 75.3% in experiment [12]; 102% in experiment [18]; 67.5% in [14]. Also, the growth in experiment [15] was 63.3%; in experiment [17], 90.9%.

On to `CN1C(=O)N(C)C2C1NN=c1s/c(=C\C=C\c3ccccc3)c(=O)n12` (configuration not stated), for which the growth in experiment [1] was 32.4%; in [2], 20.7%; in [3], 57.9%; in experiment [4], 63.7%; in [5], 40.9%; in [7] it was 43.6%. Also, the growth in [19] is 46.4%; in experiment [8], 68.4%; in experiment [9] it was 61.6%; in experiment [10] it was 69.9%; in experiment [11], 83.5%; in experiment [12], 70.3%. For the same compound, the growth in experiment [18] was 80%; in experiment [14], 46.1%; in [16], 53.8%; in [17] it was 65.2%.

On to `COc1ccc(/C=C2\Oc3cc(OCCCN4CCCC4)ccc3C2=O)cc1`, for which the growth in experiment [1] was 26.3%; in experiment [2], 17%; in experiment [3], 92.4%; in [4], 82.7%; in [5], 85.5%; in experiment [7], 100%. Moreover, the growth in [19] was 13.3%; in [8] it was 103%; in experiment [9], 100%; in experiment [10] it was 89.6%; in experiment [11], 90.4%; in [12], 73.9%. For the same compound, the growth was 95.2% in experiment [18]; 92.6% in [13]; 91.6% in experiment [14]; 52.3% in experiment [16]; 72.2% in experiment [17].

In the case of `COC(=O)[C@]12CC[C@@H](C)[C@H](C)[C@@H]1C1=CC[C@@H]3[C@@]4(C)C(C=O)=C[C@@](C)(COC(=O)c5ccco5)[C@@H]4[C@H](O)C[C@@]3(C)[C@]1(C)CC2`, the growth was -78.3% (active) in [1]; -64.4% (active) in experiment [2]; 7.8% (active) in [3]; -76.8% (active) in experiment [4]; -8% (active) in experiment [5]; -94.9% (active) in experiment [6]. The growth in experiment [19] is -91.4% (active); in experiment [9], -44.4% (active); in experiment [10], -18.1% (active); in experiment [11], -19.7% (active); in [12], -76.3% (active); in [18], 11.5%. Also, the growth in experiment [13] was -47.7% (active); in [14] it was -6.76% (active); in [15], -2.1% (active); in [16], -24.1% (active); in experiment [17] it was -0.738% (active).

`COc1cc(-c2nc(-c3nc4ccc(Cl)cc4[nH]3)cc3c2[nH]c2ccccc23)cc(OC)c1OC`: the growth in experiment [1] is 72.8%; in [2] it was 75%; in [3], 79.9%; in experiment [4], 80.1%; in [5], 53.2%; in experiment [7], 33.6%. The growth in experiment [19] is 67.8%; in [8] it was 99.8%; in experiment [9], 62%; in experiment [11], 66.1%; in [12], 41.7%; in experiment [18] it was 93.6%. Moreover, the growth in experiment [13] was 66.4%; in experiment [14], 83.7%; in [15], 78%; in [16], 46.5%; in [17], 34.4%.

These data come from PubChem BioAssay (NCI).
